About 1,400 (4.5%) of roughly 31,000 sequences were called active. This excerpt belongs to a sample that is enriched for actives. Unmarked numbers belong to inactive results.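 Rule for the calls: active = median seed-adjusted z-score above 1 or below -1; inactive = the rest.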

This note sets out measurements from PubChem BioAssay AID1347426 (Functional Genomics Laboratory (NCATS/FGL), 2020).

The assay can be described thus: Novel Modifiers of Survival Motor Neuron (SMN) Protein: Gene Identification via Genome-wide siRNA Screen.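 Note: luminescence tracks full-length SMN protein made from the SMN2 reporter.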 To be noted: HEK293T SMN2-luciferase reporter, siRNA knockdown, 72 h; actives lie on both sides. Put shortly: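 Genome-wide siRNA screen (10418 genes, 3 siRNAs each, 1 pmol per well) by reverse transfection in HEK293T cells stably carrying an SMN2-luciferase reporter; luminescence after 72 hours, normalized to negative-control siRNA, log10-transformed, MAD-scored.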
For orientation: In a reporter assay the amount or activity of a reporter protein is the signal.
Regarding CACUAAACGAGGAUUCCUATT against YWHAH, the median seed-adjusted z-score was -0.125.

On to GCCGGUGCUUUAUCUCAUUTT against GPR87, for which the median seed-adjusted z-score was 0.237.

As for GAAGGGCCUUUUUAUCCAATT against MCTS1, the median seed-adjusted z-score is 0.116.

Consider GGUCUGGAGAAGGUGCAUATT against ANGPTL4, for which the median seed-adjusted z-score is 1.37 (active).

As to GAAACCAUCGGGAAGAUUUTT against VWA2, the median seed-adjusted z-score was 0.584.

On to CAUCCAACGACAAUCUAUATT against ATP1A2, for which the median seed-adjusted z-score is 0.248.

For the sequence GCCUCACAGGUGCAUCAUATT against TSC2, the median seed-adjusted z-score is 1.11 (active).

Consider AGAUGGUCCAAGAUCCAGATT against CHRM4, for which the median seed-adjusted z-score is -0.856.

For the sequence GACUACCAGUUGAUCAUGUTT against TTBK1, the median seed-adjusted z-score is 0.00054.

Regarding CCAGAAUGCCCAUAUCACATT against RS1, the median seed-adjusted z-score is -0.684.

On to GGGCUUUAAAUAUGAGAUUTT against GRID1, for which the median seed-adjusted z-score is 0.66.

In the case of GGACUACAGUAUACAUUGUTT against PCDH24, the median seed-adjusted z-score was 0.345.

Consider GGAGAAUGCCGAAGAGGAATT against POLR2F, for which the median seed-adjusted z-score is -3.52 (active).

For AGACCCAGCUAGAUUCUGATT against GPR152, the median seed-adjusted z-score was -0.9.

GGAUGGUCGGAUUCUGAAATT against ITPKC: the median seed-adjusted z-score is 0.218.

In the case of CGAGGUGACUGGUACAAGATT against NDUFV1, the median seed-adjusted z-score is -0.653.

As to GCAGAUCACAUGAAGAGAATT against DHX38, the median seed-adjusted z-score was -0.723.

For the sequence GCUGGUGACUGAGUUUUCATT against NOB1, the median seed-adjusted z-score was -0.0844.

Regarding GCACUCUUCUCAUUCACGATT against ATP1B3, the median seed-adjusted z-score was -0.225.

In the case of CAUCCCUUGUAAUUCACAATT against ZNF702, the median seed-adjusted z-score was 0.204.

On to CAGUCGUUGCUGUCAAAAATT against RGS9, for which the median seed-adjusted z-score was 0.0665.

Turning to GCUAUUAUCUAAGCACGAATT against ADAMTS20, the median seed-adjusted z-score was 1.44 (active).

As for GAAAGAUUGUACCAGUUGATT against CMPK1, the median seed-adjusted z-score is -0.363.

CUACUUUUAUCUUGCAUAATT against ZNF264: the median seed-adjusted z-score is 0.617.

For the sequence GGCCGUUACUGAUUGAGCUTT against CAPN7, the median seed-adjusted z-score was 0.125.

Consider GUGCGAUUCUGGAUGACAATT against EVI1, for which the median seed-adjusted z-score is 0.

In the case of CAUGUGCAGUACAUCCAUATT against TIMP3, the median seed-adjusted z-score was -1.05 (active).

Consider GAAUUUGUUCAUUAUCGUATT against UBE3A, for which the median seed-adjusted z-score is 0.0949.

For GCAUUGGUGUAUGGAAUUATT against SLC6A15, the median seed-adjusted z-score was 0.0939.

With GGAUGGUUGUGAGCCGCUATT against ZNF784, the median seed-adjusted z-score was 0.291.

Regarding GGUGGGUGGUAAGAGGGAATT against AQP2, the median seed-adjusted z-score is -0.433.

Regarding GGAGGUUAAAGUGAAGAUUTT against MORF4L2, the median seed-adjusted z-score is 0.389.

As for CAAGACCGAGAGAACAAUATT against ENOX1, the median seed-adjusted z-score was 0.0694.

With CCCUAUGAGUGUCAACAAUTT against ZNF799, the median seed-adjusted z-score was -1.02 (active).

As to GGGUUUUCAUUCAGAUGAATT against MLL4, the median seed-adjusted z-score is -0.259.

For the sequence GCAGAAUACCUGUUUCAAATT against TERF1, the median seed-adjusted z-score is 0.0114.

Turning to GCUAUGGUGCUGUCGCUUATT against RHOXF2, the median seed-adjusted z-score is -0.331.

In the case of GCUCUUGGAUUAAAAGGUATT against STAR, the median seed-adjusted z-score is 0.478.

Take GAACUCCAGAGAUCAAUAATT against IL7R: the median seed-adjusted z-score is 0.

As for UCAACCUCAUGGACUUUAATT against SLC5A5, the median seed-adjusted z-score is 1.01 (active).

As for CCAAUCUGGUGACGAUUUATT against SP110, the median seed-adjusted z-score is -0.788.

For GAAGGGUUAUCGUCGGGAATT against SLC6A6, the median seed-adjusted z-score was 0.0448.

As to GCUCAAUGCAGGUAUUCAATT against KLF8, the median seed-adjusted z-score was 0.0976.

AGAAUUCUUCGAUCACAAATT against KCNMB3: the median seed-adjusted z-score is 0.513.

As to CUAUCACCGGAUUAACGAATT against ACOX1, the median seed-adjusted z-score is -0.897.

Consider GGAGAUCUGCUACUAAACATT against PSMD6, for which the median seed-adjusted z-score is -1.03 (active).

Consider GGAGAUUAGCAAGACCAUUTT against HOXC10, for which the median seed-adjusted z-score was 0.000966.

Take CCAUCUACAUCAGAGUCCATT against BTN1A1: the median seed-adjusted z-score is 0.291.

Consider GGAUCCUACUGGUAAAACUTT against NUDT5, for which the median seed-adjusted z-score is 0.228.

Turning to CGGAGGUGACUGACAGAUATT against CAMKV, the median seed-adjusted z-score is -0.193.

In the case of GCAUCGAGCAGGAACAGAATT against ATP2B2, the median seed-adjusted z-score is 1.37 (active).

Regarding GGUACAUCAUGAUAGAACATT against ABCD2, the median seed-adjusted z-score was -0.102.

As for GCAACAUAUGGGAAUUAGATT against MEIS1, the median seed-adjusted z-score is 0.

Consider CCAUGGCAGUACCAACUAGTT against CREM, for which the median seed-adjusted z-score is -2.37 (active).

As for CAAGAGUCUCUUUAAGGAATT against ACTL8, the median seed-adjusted z-score is 0.

CAUUAACCAGUGAACGCAATT against AADAT: the median seed-adjusted z-score is 0.0891.

For the sequence GCACUUUUCGAGGAGGAGATT against SLC12A7, the median seed-adjusted z-score was -0.0309.

Consider CGAGAUAACUACUGCCGAUTT against PCOLCE2, for which the median seed-adjusted z-score was -1.15 (active).

Consider CCACACUUUUGGUCUUUAATT against PGDS, for which the median seed-adjusted z-score is 0.02.

In the case of GGUCCCUGUUGAGAAACGATT against TOP1, the median seed-adjusted z-score is 0.0303.

With GAAUAGAUUUCAGUAGUAUTT against DDI2, the median seed-adjusted z-score was 1.27 (active).

Regarding GGAUGACAUUAGCAGGUAUTT against ERCC6, the median seed-adjusted z-score was 0.0421.

As for CUCUGGAUUUUGAUAGUUUTT against PPARGC1A, the median seed-adjusted z-score was -0.0953.

Consider GCUGGACCGUAAAAUUGAATT against PSMC4, for which the median seed-adjusted z-score was -0.361.

On to UCACUGAAAUGAAACUGGUTT against ACBD4, for which the median seed-adjusted z-score was -0.363.

With CAUUCAUCAUCCACCCAGATT against MUPCDH, the median seed-adjusted z-score is -0.329.

As to CAGAUGCAGCACUCACUUUTT against MMP17, the median seed-adjusted z-score was -0.653.

Consider GACCCAGCCGAAUACAACATT against NDUFB4, for which the median seed-adjusted z-score was -0.697.

On to CGAUCGAGUGGAUGAAGAATT against MMP24, for which the median seed-adjusted z-score is -1.28 (active).
